TTR transcr act: increases transthyretin transcription; activation, % at 16.7 µM; AID 1117267; SH-SY5Y TTR promoter Gaussia luciferase, luminescence; 100% = recombinant luciferase protein wells; hit rate 1.3% among 92,000;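 active means activation above the mean of all tested compounds plus 3 SD, cut at about 9.5% in these data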;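 further: cells exposed to compounds for one day before reading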
TTR inh HuH7: counter-screen for TTR activators: TTR transcription inhibitors in HuH7 cells; HuH7 TTR promoter-Gaussia luciferase reporter, luminescence; hit rate 4% among 1,100; shares compounds with TTR transcr act; inhibition, % at 16.7 µM;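 active means average inhibition above the solvent-only control wells' mean plus 3 SD, cut at about 15% in these data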;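 further: inhibitors lower well luminescence so higher value means more inhibition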
TTR act confirm: confirmation of human transthyretin transcription activators. SHSY5Y TTR promoter Gaussia luciferase, luminescence; 100% = purified Lucia enzyme wells, no cells. AID 1117280. activation, % at 16.7 µM. shares compounds with TTR transcr act. 1,100 tested, under 10 active;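 active means mean activation above a set limit taken from the earlier primary screen, cut at about 11% in these data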
Each line names hits and unclear results; the compound was inactive in the other large screens (follow-up assays come after a bar, where shown). The full list was thinned out, with hits kept by preference.

O=C1CCCN2N=C(SCC(=O)Nc3nccs3)SC2=N1	none
Cc1c(S(=O)(=O)c2ccccn2)c(N)n(Cc2cccc(Cl)c2)c1C	none
C[C@@H]1CCCCO[C@@H](CN(C)C(=O)c2ccncc2)[C@@H](C)CN([C@H](C)CO)C(=O)c2cc(NC(=O)Cc3ccccc3)ccc2O1	none
CC(C)CC(c1nnnn1C1CCCCC1)N1CCN(c2ncccn2)CC1 (stereo not given)	none
N/C(=N\O)c1cccc(CS(=O)(=O)c2ccccn2)c1	TTR transcr act 10.0 | TTR inh HuH7 inactive | TTR act confirm inactive
C[C@H](CO)N1C[C@H](C)[C@H](CN(C)S(=O)(=O)c2cccc(F)c2)Oc2cc(Br)ccc2S1(=O)=O	none
COc1ccc(CNC(=O)c2[nH]c(C)c(C(C)=O)c2C)cc1	none
CC(=O)Nc1sc2c(c1-c1cc3ccccc3o1)CCNC2	none
COC(=O)c1ccc(NC(=O)CCN2CCCCC2)cc1	TTR transcr act 10 | TTR inh HuH7 inactive | TTR act confirm inactive
Cc1cccc(NC(=O)CN(CC2CCCO2)C(=O)c2oc3ccc(F)cc3c2C)c1C (stereo not given)	none
CC(=O)c1sc2nc(C)cc(C)c2c1N	TTR transcr act 23 | TTR inh HuH7 inactive | TTR act confirm inactive
N#CCN=C(c1ccccc1)c1ccccc1	none
Cc1cnc(CN(C)C(=O)C2CCC(=O)N(CCc3ccc(Cl)cc3)C2)[nH]1 (stereo not given)	none
O=C1CC(c2ccccc2)CC(=O)N1c1ccccc1	none
COc1ccc(NS(=O)(=O)c2ccc(OC)c(NC(=O)CNC(=O)c3ccc(OC)cc3)c2)cc1	none
O=C(COC(=O)C1CCN(C(=O)c2ccc(Cl)cc2)CC1)c1ccco1	none
O=C(NCc1ccccc1)NC12CC3CC(CC(C3)C1)C2	none
O=C(C[C@@H]1C=C[C@@H](NC(=O)c2cccnc2)[C@@H](CO)O1)NCc1ccncn1	none
O=C1C(C23CC4CC(CC(C4)C2)C3)C(=O)N(c2ccccc2)N1c1ccccc1	TTR transcr act 51 | TTR inh HuH7 inactive | TTR act confirm inactive
COc1ccc(CCC(=O)N2CCN(C3CCCCC3)CC2)cc1	TTR transcr act 14.1 | TTR inh HuH7 inactive | TTR act confirm inactive
O=C1[C@H](Cc2ccccc2)NCC=CC[C@H](c2ccc(Cl)cc2)N1Cc1ccc(Cl)cc1	none
CCOC(=O)c1ccc(NC(=O)CCNS(=O)(=O)c2cccs2)cc1	none
Cc1cc(C)c(C)c(OCC(=O)O/N=C(\N)c2cccnc2)c1	none
Cc1ccc(N(CC(=O)NC(C)C)C(=O)CCC(=O)Nc2nccs2)cc1	none
CCCCCC(=O)NC1CCCCN(Cc2ccccc2C)C1=O (stereo not given)	none
O=C(c1ccc(F)cc1)c1cnc(Nc2ccccc2)s1	TTR transcr act 15 | TTR inh HuH7 inactive | TTR act confirm inactive
COc1ccc(-c2noc(-c3ccoc3C)n2)cc1OC	none
CCC[C@H]1[C@@H](N(C)CC2CCCCC2)CC[C@@]23CCCN2C(=O)CCC[C@@H]13	none
COc1ccc(Sc2nnc(-c3ccccc3)cc2C#N)cc1	TTR transcr act 10 | TTR inh HuH7 inactive | TTR act confirm inactive
CC(NC1=CC(=O)c2cccnc2C1=O)C(O)c1ccccc1 (stereo not given)	none
O[C@@H]1CN(CC2CCCCC2)[C@@H](c2ccccc2)C[C@H]1n1cc(C2CC2)nn1	none
CC(=O)c1cccc(Nc2nc(N3CCOCC3)nc(N3CCOCC3)n2)c1	none
Cc1ccc(NC(=O)c2ccc3ncsc3c2)cc1S(=O)(=O)N(C)C	none
O=C1CN(C(=O)c2ccc(Cl)c(S(=O)(=O)N3CCc4ccccc43)c2)c2ccccc2N1	none
COc1ccc(C(=O)C2CCCN(C(=O)c3ccccc3C(C)=O)C2)cc1F (stereo not given)	none
COc1cc(OC)c2ccc(=O)oc2c1C(CC(=O)N1CCOCC1)c1ccc2c(c1)OCO2 (stereo not given)	TTR transcr act 14 | TTR inh HuH7 inactive | TTR act confirm inactive
O=C(N[C@@H](Cc1ccc(Br)cc1)C(=O)O)OCC1c2ccccc2-c2ccccc21	none
COc1ccc(C)cc1NC(=O)COC(=O)C1CCN(C(=O)c2ccc(Cl)cc2)CC1	TTR transcr act 14.7 | TTR inh HuH7 inactive | TTR act confirm inactive
CC1=C(C(=O)N2CCCCCC2)CC(CC(=O)NCc2cccs2)C(=O)N1Cc1ccccc1 (stereo not given)	none
COc1cc(OC)c2c(C)cc(=O)oc2c1C(CCN1CCN(c2ccccc2)CC1)c1ccc2c(c1)OCO2 (stereo not given)	none
Nc1nc(Nc2ccccc2)sc1C(=O)c1ccccc1	none
CC1=C(C(=O)N2CCOCC2)CC(CC(=O)NCC2CCCCC2)C(=O)N1CCC1=CCCCC1 (stereo not given)	none
O=C(COC(=O)c1ccccn1)Nc1cccc(Cl)c1Cl	none
COc1ccc(-c2nnc(SCC(=O)NCc3cccs3)n2C(C)C)cc1	TTR transcr act 11.4 | TTR inh HuH7 inactive | TTR act confirm inactive
Cn1c(SCc2nc3ccccc3s2)nnc1-c1cccs1	none
COc1ccccc1NC(=O)c1c(O)c2ccccc2[nH]c1=O	none
O=C(c1cccnc1)N(Cc1ccccc1)C(c1ccccc1)c1nc2ccccc2[nH]1 (stereo not given)	none
Cc1ccnc2nc(C(=O)OCC(=O)NCCc3ccc(Cl)cc3)nn12	none
O=C(O)C(c1ccccc1)C(O)C1CCCC1 (stereo not given)	none
CC1(C)CC(=O)C(C=NCCN2CCN(C(=S)NC3CCCCC3)CC2)=C(O)C1	none
O=C(NCc1ccccc1)OCCN1C(=O)CCC12CCCCC2	none
O=C(c1cc(-c2ccccc2)nn1CC1CC(c2cccnc2)=NO1)N1CCOCC1 (stereo not given)	none
O=C(Nc1ccccc1)OCCc1ccccn1	none
CCN1C(=NCCOC)N[C@@H](c2ccccc2)[C@H](C(=O)OC)[C@H]1C	none
O=C(CCCSc1nc2ccccc2[nH]1)Nc1ccccc1	none
COC(=O)c1ccc(NC(=O)CCN2CCN(CCC(=O)Nc3ccc(C(=O)OC)cc3)CC2)cc1	none
O=C(CC(=O)c1ccccc1)Nc1cc([N+](=O)[O-])ccc1Cl	none
COc1ccc(-c2n[nH]c(=S)n2Cc2ccccc2)cc1OC	none
O=c1[nH]c(=O)n(C(c2ccccc2)(c2ccccc2)c2ccccc2)cc1N(CCO)CCO	none
Cc1cc(=O)n(C(C)Cc2ccccc2)n1C(C)Cc1ccccc1 (stereo not given)	TTR transcr act 17 | TTR inh HuH7 inactive | TTR act confirm inactive
Nc1[nH]c(C(=O)c2ccccc2)c(-c2ccc(O)cc2)c1C(=O)NCCc1c[nH]c2ccccc12	none
c1ccc2c(c1)nc(NCc1ccc3c(c1)OCO3)n2CCN1CCOCC1	none
CN(C)CCCn1c(NCc2ccc3c(c2)OCO3)nc2ccccc21	TTR transcr act 10 | TTR inh HuH7 inactive | TTR act confirm inactive
CCn1c(SCC(=O)Nc2ccc(C)cc2)nnc1-c1ccccn1	none

Bioassay records from PubChem.
